A selection: hits, their analogues and other compounds. The true share with any hit is near 2.4%.
Pol kappa inh-1: qHTS for Inhibitors of Polymerase Kappa; DNA polymerase kappa (Homo sapiens), Q9UBT6; purified Pol kappa, fluorescent DNA synthesis assay, 10 min; Potency, µM (titrated, usually from 107 µM), inactives show top-dose activity, negative = inhibition, hits mostly inhibitors; actives 0.53% (n = 400,000); AID 588579, 2011; further: potency means the concentration at half of the fitted maximal effect; on the % scale 0 is the no-effect control and ±100 the full control effect
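10 nM Pol kappa preincubated 15 min at room temperature with compounds, then reaction started with substrate at 50 nM final. Fluorescence read kinetically at 0 and 10 min; buffer-only wells served as negative control.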
POLI inh: qHTS for Inhibitors of Polymerase Iota; Potency, µM (doses to about 115 µM), for inactives: top-dose activity, negative = inhibition, hits mostly inhibitors; DNA polymerase iota (Homo sapiens), Q9UNA4; AID 588590, 2011; Pol iota fluorescent replication assay, 10 min; actives 1% (n = 390,000); further: potency means the concentration at half of the fitted maximal effect
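Pol iota at 10 nM preincubated 15 min with compounds at room temperature; reaction started with fluorescent substrate, 50 nM final. Fluorescence read kinetically at 0 and 10 min; buffer-only wells as negative control.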
Pol eta inh-1: qHTS for Inhibitors of Polymerase Eta. DNA polymerase eta (Homo sapiens), Q9Y253. recombinant Pol eta, fluorescent DNA replication assay. Potency, µM (highest dose often 114 µM), for inactives: at the top dose activity change, negative = inhibition, usual class: inhibitors. actives 1.2% (n = 390,000). AID 588591, 2011; further: potency means the concentration at half of the fitted maximal effect; on the % scale 0 is the no-effect control and ±100 the full control effect
Target sequence (Q9Y253 whole entry, looked up): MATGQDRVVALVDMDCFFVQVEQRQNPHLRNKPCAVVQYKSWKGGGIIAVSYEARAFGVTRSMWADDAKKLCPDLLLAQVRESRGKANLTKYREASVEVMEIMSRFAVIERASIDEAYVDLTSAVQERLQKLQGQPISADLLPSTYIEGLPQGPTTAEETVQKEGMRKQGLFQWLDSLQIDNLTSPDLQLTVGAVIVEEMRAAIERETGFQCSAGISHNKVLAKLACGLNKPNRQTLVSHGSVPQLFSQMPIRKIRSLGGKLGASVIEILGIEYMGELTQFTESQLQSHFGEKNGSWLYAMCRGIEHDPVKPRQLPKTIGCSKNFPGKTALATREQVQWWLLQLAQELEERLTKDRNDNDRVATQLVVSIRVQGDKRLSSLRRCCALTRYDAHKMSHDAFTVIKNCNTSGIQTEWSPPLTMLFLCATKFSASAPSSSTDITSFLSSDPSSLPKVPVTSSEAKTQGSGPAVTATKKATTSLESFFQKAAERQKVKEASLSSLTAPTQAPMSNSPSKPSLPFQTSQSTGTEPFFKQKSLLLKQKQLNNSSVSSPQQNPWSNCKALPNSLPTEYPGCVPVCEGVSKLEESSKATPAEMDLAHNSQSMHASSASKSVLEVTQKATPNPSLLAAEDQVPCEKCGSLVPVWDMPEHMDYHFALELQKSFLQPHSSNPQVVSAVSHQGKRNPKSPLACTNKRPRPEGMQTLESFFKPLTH
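Pol eta (10 nM) was preincubated with compounds for 15 min at room temperature, after which fluorescent replication substrate (50 nM final) was added to start the reaction. Fluorescence was read kinetically at 0 and 10 min.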
Pol beta inh: qHTS Assay for Inhibitors of DNA Polymerase Beta. Potency, µM (top dose mostly 114 µM), without a hit: at the highest dose activity change, negative = inhibition, usual class: inhibitors. actives 1.3% (n = 340,000). Pol beta primer extension/strand displacement, fluorescence kinetic. AID 485314, 2010. P06746; further: potency means the concentration at half of the fitted maximal effect; on the % scale 0 is the no-effect control and ±100 the full control effect
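Preincubation: enzyme (10 nM) with compound, 15 min, RT. Reaction: substrate added to 50 nM final. Reads: 0 and 10 min. Analysis: normalized, Hill fit.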
WRN helicase inh: qHTS for Inhibitors of WRN Helicase. actives 0.46% (n = 360,000). Potency, µM (highest dose often 114 µM), for the others: top-dose activity change, negative = inhibition, hits mostly inhibitors. WRN helicase unwinding, fluorescent forked duplex, kinetic. Bifunctional 3'-5' exonuclease/ATP-dependent helicase WRN (Homo sapiens), Q14191; further: potency means the concentration at half of the fitted maximal effect; on the % scale 0 is the no-effect control and ±100 the full control effect; nearly all actives have a fitted effect of over 55% in size
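Screening of the MLSMR collection measured strand separation of a quenched forked DNA duplex (100 nM) by 20 nM WRN with 2 mM ATP, all final. Compounds were preincubated with enzyme 15 min at room temperature.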
FEN1 inhibitor: qHTS Assay for the Inhibitors of Human Flap endonuclease 1 (FEN1). Potency, µM (titrated, usually from 114 µM), for inactives: at the highest dose activity change, negative = inhibition, most hits filed as inhibitors. Recombinant FEN1 flap cleavage, fluorescence, 15 min. actives 0.35% (n = 390,000). AID 588795, 2011; further: potency means the concentration at half of the fitted maximal effect; on the % scale 0 is the no-effect control and ±100 the full control effect; nearly all actives have a fitted effect of over 65% in size
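Enzyme 10 nM, 15 min RT preincubation with compound; start with substrate 50 nM final; reads at 0 and 15 min; qHTS titration, four-parameter Hill fit.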
GALK confirm: Confirmation Assay for Inhibitors of Human Galactokinase (GALK) | shares compounds with Pol eta inh-1 | purified GALK, Kinase-Glo ATP depletion luminescence | Potency, µM (series often up to 115 µM), for inactives: at the top dose activity, negative = inhibition, actives largely listed as inhibitors | actives 70% (n = 150) | AID 2015, 2009
Redox cycling: Confirmatory Assay for Inhibitors of Human Galactokinase (GALK): Phenol-HRP redox assay counterscreen | shares compounds with Pol eta inh-1 | Phenol red-HRP H2O2 redox cycling, absorbance 600 nm | Potency, µM (doses to about 115 µM), without a hit: at the top dose activity change, negative = H2O2 signal, hits mostly inhibitors | actives 40% (n = 150) | AID 2035, 2009
HEK293 viability: Secondary Assay for Inhibitors of Human Galactokinase (GALK): HEK-293 Cell Viability Assay | shares compounds with Pol eta inh-1 | HEK-293 viability, ATP luminescence (CellTiter-Glo), 24/48 h | Potency, µM (top dose mostly 46.1 µM), without a hit: at the highest dose activity change, negative = cytotoxicity, actives largely listed as inhibitors | actives 10% (n = 170) | AID 2547, 2010; further: potency means the concentration at half of the fitted maximal effect; on the % scale 0 is the no-effect control and ±100 the full control effect
Pol kappa inh-2: qHTS for Inhibitors of Polymerase Kappa: Confirmatory Assay for Cherry-picked Compounds; actives 76% (n = 920); Potency, µM, hits mostly inhibitors; shares compounds with Pol eta inh-1; purified Pol-kappa, fluorescent strand-displacement substrate; further: potency means the concentration at half of the fitted maximal effect
Pol eta inh-2: qHTS for Inhibitors of Polymerase Eta: Confirmatory Assay for Cherry-picked Compounds | shares compounds with Pol eta inh-1 | Pol eta primer extension, TAMRA/BHQ fluorescence, 10 min | Potency, µM, most hits filed as inhibitors | actives 64% (n = 2,600); further: potency means the concentration at half of the fitted maximal effect
Numbers without * were called inactive; ? = inconclusive; / = not tested or not shown; [ ] = remark or other dose. The call rests on the fitted dose curve; in most records, active means well fitted curve in the direction sought with a large enough effect; inconclusive means small, poorly fitted or top-dose-only effect, or another doubt; inactive means no such curve, though single readings can be large; an effect the other way counts as inactive or inconclusive.

SMILES	Pol kappa inh-1	POLI inh	Pol eta inh-1	Pol beta inh	WRN helicase inh	FEN1 inhibitor	Pol eta inh-2	others
O=C(NCCc1ccccc1)c1ccc(=O)oc1	-9.6%	8.2%	-5.3%	19.5%	14.8%	-1.9%	/
NC(=O)N/N=C/c1c(O)ccc2oc3c(c12)CCCC3	-2.2%	51.5%	-16.1%	2.7%	-4.5%	-30.7%	/
Cc1ccc(-c2nc(-c3cc4cccc(OCc5ccc(F)cc5)c4oc3=O)no2)cc1	-1.1%	10.7%	-17.1%	?	/	-0.9%	/
O=C(O)c1c2c(nc3ccc(S(=O)(=O)N4CCC(C(=O)NC5CCCCCC5)CC4)cc13)CCCC2	79.4µM*	?	20µM*	39.8µM*	-8.3%[11.6 µM]	-8.1%	?
CC1=CCC(C(=O)O)C(C(=O)NC2CCCCC2)C1 (centres undefined)	-41.2%	?	20µM*	28.2µM*	-10.0%[11.6 µM]	1.5%	84.9*	Pol kappa inh-2=84.4*
COc1ccc(/C=C/C(=O)NC(=S)Nc2ccc(S(=O)(=O)Nc3ccc(OC)nn3)cc2)cc1	-10.7%	-2.9%	56.2µM*	0.9%	-19.7%[57.1 µM]	-12.2%	?
Cc1ccc(S(=O)(=O)NCCc2nnc3ccc(SCc4cccc(F)c4)nn23)cc1	10.1%	26.9%	-21.0%	7.0%	/	-5.1%	/
CSc1ccc(-c2nnn(CC(=O)Nc3sc4c(c3C#N)CCC(C(C)(C)C)C4)n2)cc1 (centres undefined)	4.7%	14.6%	-5.0%	28.7%	/	3.7%	/
O=C(O)c1ccc(/C=C/c2nc3sc4c(c3c(=O)[nH]2)CCC4)cc1	?	14.1µM*	22.4µM*	-10.6%	-35.9%	-15.1%	?
CCC(CNc1cc(OC)cc2cccnc12)NC1CCCCC1 (centres undefined)	-25.7%	?	-8.5%	?	3.3%	?	/	GALK confirm=9.43µM*;Redox cycling=3.75µM*;HEK293 viability=-19.1%
Cc1ccc(C)n1-c1nc(=S)[nH][nH]1	28.2µM*	?	44.7µM*	-1.7%	?	-14.1%	75.7*
COc1ccc(/C=C/c2sc3ccccc3[n+]2CCCCI)cc1OC	0.0%	?	/	/	/	-22.9%	/

Bioassay records (PubChem)
